# Experimental data as given in PubChem BioAssay (NCATS).
# Results filed as inconclusive are left out. Entries that show only a call come without a potency. Active and inactive are the calls of the source. Calls follow the shape of the dose curve; as a rule, active = well fitted cell-killing curve with a large enough effect; inconclusive = small, poorly fitted or top-dose-only effect, or effect the other way; inactive = flat fitted curve, though single readings scatter.
# Tested on: Tov112D
# Assay: Primary qHTS to identify gynecologic anti-cancer compounds using libraries of approved drugs and bioactive compounds (AID 1345084); also: nearly all actives have a fitted effect of over 55% in size
# Settings: Gynecologic cancer cell panel viability, ATPlite luminescence, 48 h; series mostly up to 57.5 µM
# Outline: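 In this quantitative HTS, cell killing is estimated from loss of ATP-dependent luciferase light. Cells see five compound concentrations over a 48 h exposure.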
# Potency is read from the fitted curve at half-maximal effect.
Structure (SMILES),Potency,"activity change, negative = cytotoxicity"
C[C@@]1(C(=O)Nc2ccc(F)nc2)CCCN1c1nc(Nc2cc(C3CC3)[nH]n2)c2cccn2n1,inactive,
COc1ccnc(CS(=O)c2nc3ccc(OC(F)F)cc3[nH]2)c1OC (stereo unspecified),inactive,
Cc1c(C(=O)Nc2ccc(N3C[C@@H](C)O[C@@H](C)C3)nc2)cccc1-c1ccc(OC(F)(F)F)cc1,inactive,
Cc1cc(-c2ncc(CC(=O)Nc3ccc(-c4cnccn4)cn3)cc2C)ccn1,inactive,
Clc1ccc(C2(c3ccc(-c4cn[nH]c4)cc3)CCNCC2)cc1,inactive,
CN1c2ccccc2C(=O)N2CCc3c([nH]c4ccccc34)C21 (stereo unspecified),3.55 µM (active),
CCn1c(-c2nonc2N)nc2cncc(CNC3CCNCC3)c21,inactive,
NC(=O)c1noc([C@H](CCCC2CCCCC2)CC(=O)NO)n1,inactive,
N#CC1(c2cccc(C(=O)Nc3cc(Oc4ccc5nc(NC(=O)C6CC6)sc5n4)ccc3F)c2Cl)CC1,5.62 µM (active),
O=C(CCCN1CCN(c2ccc(F)cc2)CC1)NC1c2ccccc2CSc2ccccc21 (stereo unspecified),inactive,
CN1CCc2c(n(Cc3ccc(C(=O)NO)cc3)c3ccccc23)C1,inactive,
O=C(Nc1cccc2c(=O)cc(-c3nn[nH]n3)oc12)c1ccc(OCCCCc2ccccc2)cc1,inactive,
C[C@H](c1ccc(F)cc1CCCC(=O)O)N(c1cc(F)ccc1F)S(=O)(=O)c1ccc(Cl)cc1,inactive,
COc1nccc(-c2c(-c3ccc(F)cc3)ncn2C2CCC(O)CC2)n1 (stereo unspecified),inactive,
CN[C@@H](C)[C@H]1[C@H](O)C[C@@]2(C)[C@@H]3CC[C@H]4C(C)(C)[C@@H](NC)CC[C@@]45C[C@@]35CC[C@]12C,,-2.44% [at 11.6 µM] (inactive)
O=C1NC(=O)C(c2cnc3ccccn23)=C1c1cn2c3c(cccc13)CN(C(=O)N1CCOCC1)CC2,inactive,
O=C(Nc1ccc(OC(F)(F)F)cc1)c1sccc1NCc1ccnc2ccccc12,inactive,
CC(=O)Nc1cccc(-n2c(=O)n(C3CC3)c(=O)c3c(Nc4ccc(I)cc4F)n(C)c(=O)c(C)c32)c1,inactive,
C[C@@H](N)c1ccc(C(=O)Nc2ccnc3[nH]ccc23)cc1,25.1 µM (active),
Cc1cnc(CNC(=O)c2c(=O)c3ccc(N4CCCN(C)CC4)nc3n3c2sc2ccccc23)cn1,,-20.9% [at 11.6 µM] (inactive)
COc1nccc(-c2c(-c3ccc(F)cc3)ncn2C2CCNCC2)n1,inactive,
